From PubChem BioAssay (NCI)
About 83,000 compounds went through this panel and 20% of them were active in at least one assay; those are over-represented in the sample as a whole.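 Treatment: one concentration, 48 hours, 96-well format. Scoring: percent growth, with anything below 10 considered active.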 A number with no mark means an inactive call. Activity calls are given as the source filed them.

Experiments:
Assay in all cases: NCI-60 one-dose screen, 48 h (100 = growth as untreated, 0 = no growth, -100 = all killed)
Conditions in all cases: 10 µM unless noted
SR leukemia = tested on: SR leukemia
RPMI-8226 leukemia = tested on: RPMI-8226 leukemia
OVCAR-8 ovarian = tested on: OVCAR-8 ovarian
OVCAR-5 ovarian = tested on: OVCAR-5 ovarian
OVCAR-4 ovarian = tested on: OVCAR-4 ovarian
SK-OV-3 ovarian = tested on: SK-OV-3 ovarian
IGROV1 ovarian = tested on: IGROV1 ovarian
HS 578T breast = tested on: HS 578T breast
NCI/ADR-RES ovarian = tested on: NCI/ADR-RES ovarian

Row | Compound | growth (SR leukemia) | growth (RPMI-8226 leukemia) | growth (OVCAR-8 ovarian) | growth (OVCAR-5 ovarian) | growth (OVCAR-4 ovarian) | growth (SK-OV-3 ovarian) | growth (IGROV1 ovarian) | growth (HS 578T breast) | growth (NCI/ADR-RES ovarian)
1 | O=C1C(N2CCN(c3ccccc3)CC2)=C(Cl)C(=O)c2ncccc21 | 3.69% (active) | 35.5% | 73.5% | 107% | 66% | 91.5% | 70% | 79.8% | 77%
2 | COc1ccccc1N1CCN(C2=C(Cl)C(=O)c3ncccc3C2=O)CC1 | 12.4% | 79.4% | 90.5% | 114% | 85.7% | 90.5% | 86.3% | 87.2% | 81.7%
3 | COc1ccc(/C=N/N=C(/c2ccccc2)c2ccc3nc(-c4ccc(Cl)cc4)[nH]c3c2)cc1 | 71.2% | 48.6% | 80.4% | 81.5% | 75% | 93.2% | 97.5% | 97.4% | 85%
4 | Cc1csc(/N=C(N)/N=C(\N)c2cccc(C#N)c2)n1 | 30.2% | 87.8% | 85.8% | 106% | 97.2% | 76.3% | 77.7% | 83.1% | 58.3%
5 | C#C[C@]1(O)CC[C@H]2[C@@H]3CC=C4c5sc(N6CCN(C)CC6)nc5CC[C@]4(C)[C@H]3CC[C@@]21C | 4.08% (active) | -13.3% (active) | 74.2% | 69.5% | 75.6% | 54% | 63.2% | 59.8% | 36.8%
6 | CN1CCN(CCNc2nc(-c3cccc(NS(=O)(=O)c4cccc5c(N(C)C)cccc45)c3)cs2)CC1 | 23.4% | 35.8% | 75.9% | 90.3% | 71.5% | 91.6% | 78.5% | 87.9% | 86.9%
7 | CC(=O)c1c([Si](C)(C)C)c2cc(C#N)ccn2c1C(=O)c1ccc(Br)cc1 | 87.9% | 92.1% | 94.8% | 79% | 76.2% | 98.3% | 68.7% | 79.3% | 88.6%
8 | C#C[C@]1(O)CC[C@H]2[C@@H]3CC=C4c5sc(NCc6ccccc6)nc5CC[C@]4(C)[C@H]3CC[C@@]21C | 3.34% (active) | -25.3% (active) | 65.2% | 84% | 73.6% | -10% (active) | 76.8% | -4.78% (active) | 72.4%
9 | CCc1cc2c(cc1Cl)nc1c(=O)[nH]c(=O)nc-1n2CCOCC(C)C | 22.7% | 66.6% | 59.2% | 120% | 44.1% | 111% | 58.6% | 98.2% | 74.1%
10 | O=C(/C=C/c1ccc(Cl)c(Cl)c1)Nc1ncc(Cc2ccc(Cl)c(Cl)c2)s1 | 38% | 81.2% | 44% | 59.6% | 34% | 77.1% | 60.6% | 76.4% | 52.8%
11 | C#CCOc1ccc(-c2csc(NC(=O)C=C)n2)cc1NS(=O)(=O)c1cccc2c(N(C)C)cccc12 | 8.34% (active) | -9.93% (active) | 23.2% | 81.1% | 63.2% | 118% | 32.3% | 79.2% | 27.5%
12 | CCOC(=O)c1cccnc1Nc1ccc(NC(=O)Nc2ccc(Cl)c(C(F)(F)F)c2)cc1 | 54% | 16% | 39.3% | 85.7% | 42.8% | 70.1% | 29.9% | 84.5% | 35.3%
13 | O=C(/C=C/c1cc(Cl)ccc1Cl)Nc1ncc(Cc2ccc(Cl)cc2)s1 | 14% | 16.2% | 1.15% (active) | 23.9% | 30.4% | 35.6% | 5.94% (active) | 6.99% (active) | -5.33% (active)
14 | CCCCCCCCCCCC(=O)NC(C)(C)C(=O)N1CCCC1C(=O)NC(C)(C)C(=O)NC(C)(C)C(=O)N1CCCC1C(=O)NC(C)(C)C(=O)NC(C)(C)C(=O)N1CCCC1C(=O)NC(C)C(=O)NCCC(=O)NC(C)C(=O)NC(C)(C)C(=O)NC(C)(C)C(=O)NC(C)(C)C(=O)NCCC(=O)NC(C)(C)C(=O)NC(C)(C)C(=O)NC(C)(C)C(=O)NC(C)C(=O)NCCC(=O)O (configuration not stated) | -61.5% (active) | -54.4% (active) | -93.4% (active) | -95.4% (active) | -94.5% (active) | -96.9% (active) | -93.8% (active) | -69.8% (active) | -80.9% (active)
15 | Cc1ccc(N2CCN(C3=C(Cl)C(=O)c4ncccc4C3=O)CC2)cc1 | 4.58% (active) | 11.8% | 67.9% | 110% | 48.3% | 112% | 58.6% | 79.7% | 55.8%
16 | COc1ccc(C(=NNS(=O)(=O)c2ccc(C)cc2)c2ccccc2)cc1OC | 111% | 93.6% | 97.5% | 103% | 102% | 107% | 90.8% | 104% | 96.8%
17 | O=C(NCCNc1cc(-c2cn(-c3ccccc3)nc2-c2cccc(O)c2)ccn1)Nc1cc(C(F)(F)F)cc(C(F)(F)F)c1 | 81.3% | 94.7% | 98.5% | 97.3% | 91.6% | 104% | 82.2% | 93.9% | 91.9%
18 | COc1ccc(/C(=N\N=C(N)N)c2ccc(Cl)cc2)cc1OC | 42.7% | 70.4% | 87.2% | 78.2% | 88.4% | 78.5% | 51.5% | 67.5% | 99.3%
19 | CS(=O)(=O)c1nccc(-c2c(-c3cccc(OCc4ccc(Cl)c(C(F)(F)F)c4)c3)nc3sccn23)n1 | 9.33% (active) | -16.8% (active) | 99.3% | 101% | 71.9% | 104% | 34.1% | 41.1% | 98.2%
20 | CN1CCN(Cc2ccc(NC(=O)c3cncc(C#Cc4cnc5ccc(O[C@@H]6CCOC6)nn45)c3)cc2C(F)(F)F)CC1 | -29.7% (active) | -24.1% (active) | -60.1% (active) | -66% (active) | -73.7% (active) | -67.8% (active) | -51.9% (active) | -46.9% (active) | -34.5% (active)
21 | CC(=O)N1N=C(c2cc3ccccc3oc2=O)CC1c1cn(-c2ccccc2)nc1-c1ccc(C)cc1 (configuration not stated) | 101% | 102% | 97.3% | 94.1% | 94.4% | 95.2% | 108% | 93.7% | 96.1%
22 | NS(=O)(=O)c1ccc(CCn2c(-c3ccc(C(=O)O)cc3)nc(-c3ccccc3)c2-c2ccccc2)cc1 | 99.7% | 100% | 111% | 103% | 99.4% | 111% | 108% | 101% | 105%
23 | NC(N)=NS(=O)(=O)c1ccc(N=Nc2c(N)nn(-c3ccc([N+](=O)[O-])cc3[N+](=O)[O-])c2N)cc1 | 107% | 99.1% | 100% | 106% | 104% | 91.4% | 103% | 97.9% | 99.3%
24 | CN1CCN(CCCCCC(=O)Nc2nc(-c3cccc(NS(=O)(=O)c4cccc5c(N(C)C)cccc45)c3)cs2)CC1 | -4.68% (active) | 34.9% | 87.8% | 91.6% | 89.6% | 105% | 87.8% | 73.1% | 94.1%
25 | N#C/C(=C\c1ccc(-c2ccc(Cl)cc2)o1)C(=O)Nc1ncc(Cc2ccc(Br)cc2)s1 | 16.8% | 64.1% | 6.49% (active) | 42.4% | -26.7% (active) | 70.3% | 7.06% (active) | -2.91% (active) | 8.56% (active)
26 | CC[C@]12C=CCN3CC[C@]4(C(=C(C(=O)OC)C1)Nc1cc5c(cc14)[C@@H]1[C@H](O5)[C@@H](O)[C@@]4(CC)CC(C(=O)OC)=C5Nc6cc(O)ccc6[C@@]56CCN1C46)C32 (some centres not stated) | 5.68% (active) | -10.2% (active) | 19.4% | 20.7% | 15.4% | 24.1% | -2.81% (active) | -7% (active) | 2.99% (active)
27 | CCN(CC)c1ccc(/C=N/NC(=O)c2ccc(S(N)(=O)=O)cc2)cc1 | 14.1% | 34.3% | 14.6% | 46.7% | 30.4% | 35.5% | 19.9% | 64.1% | 53.8%
28 | CCN1CCN(c2ccc(NC(=O)Nc3ccc4c(ccn4-c4ccnc(C(=O)NC)c4)c3)cc2C(F)(F)F)CC1 | -2.78% (active) | 8.67% (active) | 98.4% | 89% | 87% | 80.6% | 79.3% | 34.6% | 86.5%
